Most compounds without a hit are left out; they make up all but 1.6% or so of the library.
IkB sig inh = IkB pathway inhibition in ABC-DLBCL cells | AID 445 | 0.04% of 110,000 active | ABC-DLBCL IkBa-CBG/CBR dual luciferase ratio, 4 h; response scale: scaled: untreated 0%, proteasome inhibitor 100% | Potency, µM (highest dose often 57.1 µM); active = well fitted curve in the direction sought with a large enough effect in the signal ratio, not every such curve was filed as active; inconclusive = small, poorly fitted or top-dose-only effect, or a change in a side signal; the % refers to the signal ratio;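 also: the direction sought is a rising ratio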
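Luminescence ratio of IκBα-fused green versus native red beetle luciferase in OCI-Ly3 cells, 4 h post-doxycycline with compound; red signal alone, scaled from basal (0%) to zero light (-100%), flagged nonspecific or cytotoxic effects.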
Imprint erasure = induces erasure of genomic imprints in mouse ES cells. mouse ES Peg3-LacZ reporter, beta-gal luminescence, 40 h. Potency, µM (series often up to 60.7 µM), actives largely listed as activators. 0.02% of 110,000 active. AID 1948
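Readout: BetaGlo luminescence (5 min, room temp) for LacZ from the normally silent maternal Peg3 allele in female Peg3LacZ-Neo ES cells. Cells 300/well, 40 h, 37C, 5% CO2. Data normalized per plate to negative controls.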
p53ts 32C kill = kills p53ts cells at the permissive temperature. H1299-p53A138V at 32C, ATP luminescence viability, 24 h. Potency, µM (titrated, usually from 46.1 µM), most hits filed as cytotoxic. 0.93% of 130,000 active; also: nearly all actives have a fitted effect of over 55% in size
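Viability by ATPlite luminescence after 24 h compound treatment (up to 46 uM) at the permissive 32C. Cells are H1299 carrying p53 A138V. Scale runs from DMSO basal to 100 uM tamoxifen as full kill; AC50 from Hill fits.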
p53ts 39C tox = p53ts cell cytotoxicity, nonpermissive temperature | H1299-p53A138V viability at 39C, ATP luminescence, 24 h | Potency, µM (highest dose often 46.1 µM), actives largely listed as cytotoxic | 1.5% of 130,000 active; also: nearly all actives have a fitted effect of over 55% in size
Hits are given with their value; . = inactive; ? = inconclusive; / = not tested or not shown; [ ] = dose if it differs, or a comment. Unless noted, calls follow the shape of the dose curve; as a rule, active = well fitted curve in the direction sought with a large enough effect; inconclusive = small, poorly fitted or top-dose-only effect, or another doubt; inactive = no such curve, though single readings can be large; an effect the other way counts as inactive or inconclusive.

SMILES	IkB sig inh	Imprint erasure	p53ts 32C kill	p53ts 39C tox
CCSc1ncc(Cl)c(C(=O)Nc2c(C(=O)Nc3cccc(C)c3)oc3ccccc23)n1	.	.[10.9 µM]	.	.
O=c1[nH]c(Nc2nc3ccccc3o2)nc2c1CCCC2	/	/	12.6µM	?
COc1ccc(OC)c2sc(N(Cc3cccnc3)C(C)=O)nc12	.	.[10.9 µM]	.	.
O=C(c1ccc(-n2c(=O)c(=O)[nH]c3ccccc32)cc1)N1CCCN(Cc2ccccc2)CC1	/	/	.	.
Cc1ccc(OCCCn2c(CCNC(=O)C3CCCCC3)nc3ccccc32)c(C)c1	?	.[10.9 µM]	.	?
Cc1cc(Cl)ccc1Nc1sc(C(=O)c2cc3cc(Cl)ccc3o2)c(N)c1C#N	.[11.4 µM]	.[10.9 µM]	.[9.22 µM]	.[9.22 µM]
CC(=O)O[C@H]1C(=O)[C@]2(C)[C@H]([C@H](OC(=O)c3ccccc3)[C@@]3(O)C[C@H](OC(=O)[C@@H](O)[C@@H](NC(=O)c4ccccc4)c4ccccc4)C(C)=C1C3(C)C)[C@]1(OC(C)=O)CO[C@@H]1C[C@@H]2O	.[11.4 µM]	/	/	/
COc1ccccc1NC(=O)CSc1nnc(NC(=O)NC2CCCCC2)s1	?	.[10.9 µM]	?	7.9µM
CC1CCCN(CCCNC(=O)c2ccc3c(c2)N(Cc2cccc(Cl)c2)C(=O)c2ccccc2S3(=O)=O)C1 (stereo not drawn)	.	.[10.9 µM]	.	13µM
O=C(NC1=NCCS1)Nc1ccccc1	.	.	10µM	16µM
CCOc1ccc(-c2cccc(NS(=O)(=O)c3ccc(C)s3)c2)nn1	.	.[10.9 µM]	.	.
COc1cccc(NC(=O)c2oc3ccccc3c2NC(=O)C(C)(C)C)c1	?	.	.	.
CCC(=O)Nc1ccc2oc(-c3cccc(C)c3)nc2c1	.	.	13µM	?
CCCCCCCC/C=C\CCCCCCCC(=O)NCc1ccc(O)c(OC)c1	.	.	?	31.6µM
CCC1CCCCN1CCCNC(=O)c1cc2c(=O)n(CC)c3ccccc3c2s1 (stereo not drawn)	.	.[10.9 µM]	.	.
CN(Cc1ccccc1)c1nc2c(c(=O)[nH]c(=O)n2C)n1C	.	.	.	.
Cc1nc2cc(NC(=O)Nc3nccs3)ccc2n1C	.	.	7.9µM	7.9µM
Cc1ccc(Cl)cc1N(C)C(=O)c1cc2ccc3cccnc3c2[nH]1	?	.[10.9 µM]	.	25µM
c1ccc2c(c1)c1ccccc1n2Cn1c2ccccc2c2ccccc21	.[11.4 µM]	?	.[9.22 µM]	.[9.22 µM]
CC(C)(C)NC(=O)Cn1cc(S(=O)(=O)Cc2ccccc2Cl)c2ccccc21	/	/	.	/
CC(=O)c1ccc(NC(=O)CSc2nnc(NC(=O)NC3CCCCC3)s2)cc1	?	.[10.9 µM]	7.1µM	7.9µM
Cc1ccc(CNc2nc(-c3ccco3)nn2C(=O)c2ccccc2[N+](=O)[O-])cc1	.	.[10.9 µM]	?	10µM
CSc1cccc(-n2nnc(-c3nsc(NC(=O)c4cccs4)n3)c2C)c1	.	.[10.9 µM]	.	12.6µM
CCCN(CCC)CCCNC(=O)C1CCN(c2nc3ccc(CC)cc3s2)CC1	?	.[10.9 µM]	12.6µM	?
CC(=O)O[C@@H]1C[C@]2(C)[C@H](C[C@@H](O)[C@H]3[C@@]4(C)CC[C@@H](O)[C@@H](C)[C@@H]4CC[C@@]32C)/C1=C(\CCC=C(C)C)C(=O)O	.	/	.	.
SMILES	IkB sig inh	Imprint erasure	p53ts 32C kill	p53ts 39C tox
CC(=O)[C@]1(O)CC[C@@H]2[C@H]3C[C@@H](C)C4=CC(=O)CC[C@@]4(C)[C@H]3[C@@H](O)C[C@]21C	?	/	.[9.22 µM]	.[9.22 µM]
COc1ccc(CNC(=O)C2CCN(c3nnc(C)c4c(C)n(-c5ccc(C)cc5)nc34)CC2)cc1	?	.[10.9 µM]	?	?
CCN1c2ccccc2NC2N=C(OC)C(c3ccccc3)C21 (stereo not drawn)	?	.	?	12.6µM
Cc1cc(C)nc(Nc2ccc(N3CCOCC3)cc2)n1	.	.	12.6µM	?
CCn1c2ccccc2c2cc(CN3CCN(Cc4ccc(OC)c(OC)c4)CC3)ccc21	?	.[10.9 µM]	.	25µM
CCN(CC)CCn1c(=N)n(CCOc2ccccc2Cl)c2ccccc21	?	.[10.9 µM]	?	10µM
CCN1CCC[C@@H]1CNC(=O)c1c(OC)ccc(I)c1O	.	/	/	/
COc1ccccc1CNC(=O)C1CCCN(c2nc3ccccc3n3cccc23)C1 (stereo not drawn)	.	.[10.9 µM]	.	.
COc1ccc(C2CC(c3c(O)cc(C)oc3=O)=NCCS2)c(OC)c1 (stereo not drawn)	.	.	3.98µM	2.51µM
COc1ccc(F)cc1S(=O)(=O)Nc1cccc(-c2ccc(N3CCC(C)CC3)nn2)c1	.	.[10.9 µM]	?	7.9µM
Cc1cc(C(=O)CN2C(=O)c3ccccc3C2=O)c(C)n1Cc1cccs1	.	.	?	?
CCn1c(=O)cc(C(=O)OC)sc1=Nc1ccc(F)c(F)c1	?	.	20µM	.
CCCN(CCC)CC(O)Cn1cc(/C=C/C(=O)c2ccc(Br)cc2)c2ccccc21 (stereo not drawn)	?	.[10.9 µM]	.	7.9µM
CCOc1ccc2nc(NC(=O)c3nc(SC(C)C)ncc3Cl)sc2c1	.	.[10.9 µM]	?	?
CN(C(=O)c1cccc(Nc2ccc(-c3ccc4c(c3)OCCO4)nn2)c1)C1CCCCC1	/	/	12.6µM	11.2µM
CCCOc1ccc(C(=O)Nc2cccc(NC(=O)c3ccc(Cl)cc3Cl)c2)cc1	?	.[10.9 µM]	?	7.94µM
Cc1ccc(SCC(=O)Nc2ccc3oc(-c4cccc(Cl)c4)nc3c2)cc1	.	.[10.9 µM]	.	?
Cc1cccc(NC(=O)c2nc(S(C)(=O)=O)ncc2Cl)c1	?	.[10.9 µM]	?	?
NC[C@@H]1O[C@H](C23CC4CC(CC(C4)C2)C3)Cc2c1ccc(O)c2O	.	.	?	20µM
Oc1cccc2ccc(Nc3ccccn3)nc12	/	/	15.8µM	10µM
COc1ccccc1C1Nc2c(sc3nc(C)cc(C)c23)C(=O)N1c1ccccc1 (stereo not drawn)	?	.[10.9 µM]	?	13µM
COC(=O)c1cccc(NC(=O)c2cccc(OC)c2)c1	.	.	?	?
CCOC(=O)c1ccc(NC(=O)c2nc(SC(C)C)ncc2Cl)cc1	?	.[10.9 µM]	.	.
O=C(NCCc1csc(-c2cccc(F)c2)n1)c1cccs1	.	.[10.9 µM]	.	.
CN(C(=O)c1cc2c(s1)-c1ccc(Cl)cc1SC2)c1cccc(C(F)(F)F)c1	.	.[10.9 µM]	.	?
SMILES	IkB sig inh	Imprint erasure	p53ts 32C kill	p53ts 39C tox
Cc1ccc(NC(=O)N2CCC(c3ccccc3)C2)cc1C (stereo not drawn)	.	.[10.9 µM]	?	12.6µM
CCc1ccc(S(=O)(=O)Nc2cccc(-c3ccc(N4CCC(C)CC4)nn3)c2)s1	?	.[10.9 µM]	12.6µM	10µM
CCN(Cc1ccccc1)S(=O)(=O)c1cc(Br)cc2c1N(C(=O)C1CC1)CC2	?	.[10.9 µM]	.	.
COc1ccc(C(=O)NCC(c2ccc(N(C)C)cc2)N2CCc3ccccc32)cc1 (stereo not drawn)	.	.[10.9 µM]	.	10µM
Cc1ccc(NC(=O)N2CC3CCCN3c3ccccc32)cc1C (stereo not drawn)	?	.[10.9 µM]	?	.
CCc1nn(CC(=O)Nc2ccc(C)c(F)c2)c(=O)c2cc3cc(C)ccc3n12	.	.[10.9 µM]	.	32µM
CCS(=O)(=O)c1ncc(Cl)c(C(=O)Nc2c(C(=O)Nc3cccc(C)c3)oc3ccccc23)n1	?	.[10.9 µM]	?	20µM
CC(C)NC[C@@H](O)c1ccc(O)c2ncccc12	.[11.4 µM]	.[10.9 µM]	.[9.22 µM]	.[9.22 µM]
COc1ccc(S(=O)(=O)Nc2cccc(-c3ccc(N4CCC(C)CC4)nn3)c2)cc1OC	?	.[10.9 µM]	3.2µM	2.5µM

Screening results: PubChem, National Center for Advancing Translational Sciences (NCATS)
